High-throughput results: PubChem BioAssay, National Center for Advancing Translational Sciences (NCATS)
FLuc counter = inhibits or activates purified firefly luciferase, miR-21 counter-screen | Potency, µM (series often up to 57.5 µM), without a hit: at the highest dose activity change, negative = inhibition, usual class: inhibitors | 360,000 compounds, 6.9% hits | purified FLuc, Km substrates, luminescence inhibition | AID 588342 | P08659;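 note: plate controls were vehicle for no effect and reference inhibitor for full effect; nearly all actives have a fitted effect of over 55% in size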
Target sequence (P08659 whole entry, looked up): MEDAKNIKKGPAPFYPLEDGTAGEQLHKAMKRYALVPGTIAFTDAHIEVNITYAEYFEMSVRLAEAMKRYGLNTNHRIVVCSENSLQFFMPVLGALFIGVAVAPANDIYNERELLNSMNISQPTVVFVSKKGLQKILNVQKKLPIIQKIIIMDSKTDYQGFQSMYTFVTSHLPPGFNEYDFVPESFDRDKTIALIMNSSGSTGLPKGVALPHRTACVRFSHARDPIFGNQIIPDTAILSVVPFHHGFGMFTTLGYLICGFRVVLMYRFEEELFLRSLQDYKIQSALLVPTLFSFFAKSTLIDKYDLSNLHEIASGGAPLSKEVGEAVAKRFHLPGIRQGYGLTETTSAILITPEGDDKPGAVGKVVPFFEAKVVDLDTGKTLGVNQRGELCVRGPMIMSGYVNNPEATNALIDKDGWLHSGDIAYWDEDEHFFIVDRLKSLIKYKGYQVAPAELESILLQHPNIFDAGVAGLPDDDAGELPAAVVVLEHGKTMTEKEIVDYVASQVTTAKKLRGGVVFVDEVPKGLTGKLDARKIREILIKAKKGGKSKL
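Biochemical qHTS of compounds, final roughly 60 µM downward over six points, against 10 nM purified firefly luciferase using Km concentrations of substrates (10 uM D-luciferin, 10 uM ATP) in Tris acetate pH 7.5 buffer; luminescence output.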
ELG1 genotox = induces genotoxicity in HEK293T cells with luciferase-tagged ELG1 | HEK293T ELG1-luciferase reporter, luminescence, 16 h | Potency, µM (series often up to 46 µM), for inactives: at the highest dose activity change, positive = activation, hits mostly activators | 330,000 compounds, 1.3% hits; note: % of control where 0% means no effect; nearly all actives have a fitted effect of over 60% in size
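Luminescence read-out: rising ELG1-luciferase signal, reflecting elevated ELG1 protein under genetic stress, flags genotoxic compounds. Cells were treated for 16 hr at 37 °C before ONE-Glo detection.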
NPC1 promoter act = activators of NPC1 promoter. Huh7 NPC1 promoter luciferase reporter, 24 h. Potency, µM (doses to about 9.22 µM), for inactives: at the highest dose activation, usual class: activators. 320,000 compounds, 2.4% hits. AID 485313; note: % of control where 0% means no effect; nearly all actives have a fitted effect of over 60% in size
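In 1536-well qHTS, Huh7 cells harboring an NPC1 promoter–luciferase construct received compound for 24 h; activation was quantified by luminescence following luciferase reagent addition.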
uPA surface inh = cell surface uPA generation inhibition | cell surface uPA generation assay, qHTS | Potency, µM (titrated, usually from 38.3 µM), for the others: top-dose activity change, negative = inhibition, usual class: inhibitors | 330,000 compounds, 0.31% hits; active = well fitted inhibition curve with a large enough effect; inconclusive = small, poorly fitted or top-dose-only effect; inactive = no such curve, though single readings can be large or run the other way; tested in mouse RAW 264.7 cells; note: % is set by controls: 0 for no effect and ±100 for the full control effect; nearly all actives have a fitted effect of over 55% in size
Rab9 promoter act = activates the Rab9 promoter. Huh7 Rab9 promoter-luciferase reporter, luminescence, 24 h. Potency, µM (titrated, usually from 9.22 µM), for the others: at the highest dose activation, negative = inhibition, hits mostly activators. 320,000 compounds, 2.8% hits. AID 485297; note: % of control where 0% means no effect; nearly all actives have a fitted effect of over 60% in size
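Huh7 cells stably carrying Rab9 promoter–luciferase reporter, plated 1500 cells/well, compound added after 2 h and incubated 24 h at 37 °C; luciferase luminescence then read after 10 min with detection reagent.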
SMN2 splice up = increases expression of the SMN2 splice variant. HEK293 SMN2-luciferase splicing reporter, luminescence, 30-36 h. Potency, µM (top dose mostly 46.1 µM), for the others: at the highest dose activity change, positive = activation, most hits filed as activators. 210,000 compounds, 2.8% hits. AID 1458; note: % of control where 0% means no effect; nearly all actives have a fitted effect of over 55% in size
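qHTS luciferase splicing reporter: luminescence rises when SMN2 exon 7 is included in transfected HEK293 cells. Compound exposure lasted 30-36 h at 37C, with 4.5 mM final sodium butyrate as control, followed by a ONE-Glo read.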
* hit, by the source's call; [ ] = dose if it differs, or a comment. A selection: hits, their analogues and other compounds. The true share with any hit is near 7.3%. Unless noted, calls come from the whole dose curve; as a rule, active = well fitted curve in the direction sought with a large enough effect; inconclusive = small, poorly fitted or top-dose-only effect, or another doubt; inactive = no such curve, though single readings can be large; an effect the other way counts as inactive or inconclusive. Potency is the fitted concentration of half-maximal effect.

`C=CCc1c(C)nc2c(OC)cccc2c1Cl` gave FLuc counter 13µM*, ELG1 genotox -1%, NPC1 promoter act 1%, uPA surface inh -5% and Rab9 promoter act 1%.
O=C(Nc1ccnn1C1CCN(C(=O)c2ccc(F)cc2)CC1)C1CCOC1 (stereo not drawn) was read as FLuc counter 3%, ELG1 genotox 1%, NPC1 promoter act -4%, uPA surface inh 2% and Rab9 promoter act -4%.
For CNC(=O)c1[nH]nc2c1CCc1cc(OC)ccc1-2 the results were FLuc counter 17µM*, ELG1 genotox inconclusive, NPC1 promoter act inconclusive, uPA surface inh -9% and Rab9 promoter act 5µM*.
`CCCOc1cccc(C(=O)Nc2ccc(Br)cc2F)c1` gave FLuc counter 2.7µM*, ELG1 genotox inconclusive, NPC1 promoter act inconclusive, uPA surface inh 0%, Rab9 promoter act inconclusive and SMN2 splice up 13µM*.
For COc1cccc(NC(=O)CN(C)C(=O)C(CCSC)NC(=O)c2ccco2)c1 (stereo not drawn) the results were FLuc counter 3%, ELG1 genotox -1%, NPC1 promoter act -4%, uPA surface inh 0% and Rab9 promoter act -2%.
For CCOc1ccc(C(=O)NCCc2csc(-c3cccc(F)c3)n2)cc1OCC the results were FLuc counter -12%.
O=C(NC12CC3CC(CC(C3)C1)C2)c1cccc(OC(F)F)c1 was read as FLuc counter 15µM*, ELG1 genotox 0%, NPC1 promoter act 25%, uPA surface inh -4% and Rab9 promoter act 2%[1.84 µM].
`CSc1ccccc1-c1nnc(-c2ccc(Cl)c(Cl)c2)o1` gave FLuc counter 7.6µM*, ELG1 genotox inconclusive, NPC1 promoter act inconclusive, uPA surface inh 8%, Rab9 promoter act inconclusive and SMN2 splice up 12%.
For CCOC(=O)Nc1ccc(NC(=O)c2ccccc2F)cc1 the results were FLuc counter inconclusive, ELG1 genotox inconclusive, NPC1 promoter act inconclusive, uPA surface inh -11%, Rab9 promoter act 3.5µM* and SMN2 splice up inconclusive.
For Cn1c(=O)n(C)c2cc(NS(=O)(=O)c3ccc(C(C)(C)C)cc3)c(NCc3ccccc3)cc21 the results were FLuc counter inconclusive and SMN2 splice up 5.6µM*.
For O=c1[nH]c(N/N=C\c2ccc3c(c2)OCO3)nc2ccccc12 the results were FLuc counter 3.8µM*, ELG1 genotox inconclusive, NPC1 promoter act 0.79µM*, uPA surface inh -12%, Rab9 promoter act 0.56µM* and SMN2 splice up 8.9µM*.
Screening CC(=O)OC[C@@]12C(=O)[C@@H](O)[C@@H](C)[C@]3(C[C@@H](c4ccoc4)O[C@@H]3OC(C)=O)[C@H]1CCC[C@]21CO1 returned SMN2 splice up 12%.
For CC1=NOC(=O)/C1=C\c1ccc(-c2ccc(Br)cc2C(=O)O)o1 the results were FLuc counter inconclusive, ELG1 genotox 3%, NPC1 promoter act 0%, uPA surface inh 2% and Rab9 promoter act -3%.
O=C(OCC(=O)N1CCc2ccccc21)c1cccnc1 was read as FLuc counter inconclusive, ELG1 genotox 4%, NPC1 promoter act 0%, uPA surface inh 2% and Rab9 promoter act -7%.
Screening COc1cccc(/C(C)=N/NC(=O)c2ccc(N(C)C)cc2)c1 returned FLuc counter 19µM*, ELG1 genotox inconclusive, NPC1 promoter act inconclusive, uPA surface inh 0%, Rab9 promoter act 3.5µM* and SMN2 splice up inconclusive.
Screening Cc1ccc(-n2ncc3c(=O)n(CC(=O)N4CCCCCC4)cnc32)cc1 returned FLuc counter 17µM*, ELG1 genotox 2%, NPC1 promoter act 2%, uPA surface inh -2%, Rab9 promoter act 3% and SMN2 splice up -25%.
For COC(=O)c1cc(-c2cccc(OC)c2)n[nH]1 the results were FLuc counter inconclusive, ELG1 genotox 10%, NPC1 promoter act 4%, uPA surface inh 4%, Rab9 promoter act 15% and SMN2 splice up inconclusive.
`CCC(C)[C@H](NC(=O)C1CCN(C(=O)[C@H](Cc2ccccc2)NS(=O)(=O)c2ccc(C)cc2)CC1)C(=O)O` (stereo partly drawn) gave FLuc counter -4%, ELG1 genotox -1%, NPC1 promoter act 2%, uPA surface inh 5% and Rab9 promoter act -4%.
For COc1ccccc1Nc1nc(-c2sc(NC(=O)c3ccccc3)nc2C)cs1 the results were FLuc counter 21µM*, ELG1 genotox -1%, NPC1 promoter act -3%, uPA surface inh 1%, Rab9 promoter act 6% and SMN2 splice up -5%.
For Cc1cnc(NC(=O)c2cc3c(s2)CCCC3)s1 the results were FLuc counter 0.27µM*, ELG1 genotox inconclusive, NPC1 promoter act inconclusive, uPA surface inh -19%, Rab9 promoter act 0.71µM* and SMN2 splice up inconclusive.
Screening COc1ccc(/C=C(\C#N)C(=O)Nc2ccccn2)cc1 returned FLuc counter 2.1µM*, ELG1 genotox inconclusive, NPC1 promoter act -8%, uPA surface inh 0% and Rab9 promoter act -7%.
`Cc1ccc(-c2cc(C(=O)N3CCCC3)no2)cc1` gave FLuc counter 0.76µM*, ELG1 genotox 0.23µM*, NPC1 promoter act inconclusive, uPA surface inh inconclusive, Rab9 promoter act inconclusive and SMN2 splice up 0.89µM*.
`COc1ccc(C(=O)N2CCC3(CCN(Cc4ccccc4OC)CC3)CC2)cc1` gave SMN2 splice up -16%.
Screening O=C(OCc1nnc(-c2ccccc2)o1)c1cc(S(=O)(=O)N2CCOCC2)c(Cl)cc1Cl returned FLuc counter -2%, ELG1 genotox 18µM*, NPC1 promoter act -4%, uPA surface inh 2%, Rab9 promoter act 7% and SMN2 splice up inconclusive.
Screening COc1ccc(OCC(=O)NCC2(N3CCN(C)CC3)CCCCC2)cc1 returned FLuc counter -6%.
Screening COc1ccc(C2CC(=O)N(CC(=O)Nc3ccc(C(F)(F)F)cc3)c3ccccc3S2)cc1 (stereo not drawn) returned FLuc counter 11µM* and SMN2 splice up -13%.
Screening Nc1nc2ccc([N+](=O)[O-])cc2[nH]1 returned FLuc counter 0%, ELG1 genotox -11%, NPC1 promoter act -4%, uPA surface inh -10% and Rab9 promoter act -1%.
Screening Cc1ccc(Oc2ccc(Cl)cc2N)cc1 returned FLuc counter 21µM*, ELG1 genotox 14%, NPC1 promoter act 20%, uPA surface inh 2%, Rab9 promoter act 16% and SMN2 splice up 11%.
For S=C1c2ccccc2CN1c1ccccc1 the results were FLuc counter inconclusive, ELG1 genotox 12%, NPC1 promoter act 9%, uPA surface inh 1%, Rab9 promoter act 20% and SMN2 splice up inconclusive.
